Results: the supplement of paper PMC7801607

Legend:
[1] = test system: CHO; experiment: % viability of CHO cells (MTT); higher = less toxic; conditions: 48 h
Method in brief: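 CHO cells were seeded at 10^6 cells/well in 200 µL and left overnight to attach. The medium was then replaced with fresh medium containing compound at 2 or 20 µM for 48 h. Survival was read colorimetrically with the tetrazolium (MTT) assay. Percent viability was expressed relative to untreated cells.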

[2] = test system: HepG2-A16-CD81; experiment: % inhibition of HepG2 viability (CellTiter-Glo); higher = more toxic; conditions: 5 µM
[3] = test system: Plasmodium falciparum NF54 stage IV/V gametocytes; experiment: % inhibition of gametocyte viability (PrestoBlue); higher = more inhibition; conditions: 48 h
Method in brief: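 Stage IV/V NF54 gametocytes (2% gametocytaemia, 5% haematocrit, 100 µL/well) were exposed to compound at 1 or 5 µM. Incubation was 48 h at 37 °C, stationary and hypoxic, followed by 10 µL PrestoBlue for 2 h. Fluorescence at 612 nm was read on 70 µL of transferred supernatant. Percent inhibition of gametocyte viability was normalised to DMSO and kill controls from a single run.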

[4] = test system: Plasmodium falciparum NF54 asexual blood stage; experiment: % inhibition of asexual blood stage proliferation (pLDH); higher = more inhibition; conditions: 72 h
Method in brief: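 Plasmodium falciparum NF54 ring-stage cultures (1% haematocrit, 2% parasitaemia) were exposed to compound at 2 or 20 µM in 96-well plates. Incubation was 72 h at 37 °C under 4% CO2, 3% O2 and 93% N2. Survival was read colorimetrically at 620 nm with the parasite lactate dehydrogenase assay. Percent inhibition of asexual proliferation was normalised to DMSO and kill controls, and the screen was run on two separate occasions.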

[5] = test system: Plasmodium falciparum NF54 stage IV/V gametocytes; experiment: % inhibition of gametocyte viability (ATP bioluminescence); higher = more inhibition; conditions: 24 h
Method in brief: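 In 96-well plates, compound at 1 or 5 µM was added to 30,000 density-gradient-enriched stage IV/V NF54 gametocytes per well and incubated for 24 h at 37 °C. ATP readout used the Promega BacTiter Glo bioluminescence system. Percent inhibition of gametocyte viability comes from a single run, normalised to control wells.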

[6] = test system: Plasmodium falciparum NF54 stage IV/V gametocytes; experiment: % inhibition of gametocyte viability (luciferase reporter); higher = more inhibition; conditions: 48 h
Method in brief: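 Compound at 1 or 5 µM was added to stage IV/V NF54-Pfs16-GFP-Luc gametocytes (2% gametocytaemia, 2% haematocrit) and incubated stationary and hypoxic at 37 °C for 48 h. A GloMax-Multi+ reader measured luminescence over 10 s integration on 30 µL lysate plus 30 µL Promega luciferin substrate. Percent inhibition values were normalised to controls within a single run.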

[7] = test system: Plasmodium berghei ANKA liver stage in HepG2-A16-CD81; experiment: % inhibition of liver stage parasite viability (luciferase); higher = more inhibition; conditions: 5 µM; 48 h
Description: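 Single-concentration screen of the MMV Pandemic Response Box. P. falciparum NF54 asexual blood stages: pLDH assay, 72 h at 37 °C, 2 and 20 µM, n=2. Stage IV/V gametocytes (NF54): luciferase reporter (NF54-Pfs16-GFP-Luc, 48 h), ATP bioluminescence (24 h) and PrestoBlue (48 h) at 1 and 5 µM, n=1. P. berghei liver stage (luciferase in HepG2-A16-CD81, 48 h post infection) at 5 µM, n=4. All normalised to DMSO and kill controls as % inhibition.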
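Wherever % inhibition of HepG2 viability (CellTiter-Glo) is given: HepG2-A16-CD81 hepatoma cells plated as in the liver-stage assay but without sporozoites, with DMSO wells as negative and 25 µM puromycin as positive control.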

Structure (SMILES)	% viability of CHO cells ([1]; 2 µM)	% viability of CHO cells ([1]; 20 µM)	% inhibition of HepG2 viability [2]	% inhibition of gametocyte viability ([3]; 1 µM)	% inhibition of gametocyte viability ([3]; 5 µM)	% inhibition of asexual blood stage proliferation ([4]; 2 µM)	% inhibition of asexual blood stage proliferation ([4]; 20 µM)	% inhibition of gametocyte viability ([5]; 1 µM)	% inhibition of gametocyte viability ([5]; 5 µM)	% inhibition of gametocyte viability ([6]; 1 µM)	% inhibition of gametocyte viability ([6]; 5 µM)	% inhibition of liver stage parasite viability [7]
O=c1cc(OCc2ccccc2)ccn1Cc1ccccc1	82.6%	98.7%	-3.88%	14.1%	6.4%	6.62%	51.5%	< 0%	< 0%	< 0%	< 0%	20.3%
O=C(O)/C=C/C=C/c1cccc(Oc2cc(Cl)cc(Cl)c2)c1	97.3%	110%	-6%	< 0%	< 0%	30.7%	41.4%	3.95%	2.02%	9.35%	0.936%	28.9%
NC(=O)c1nccn([C@@H]2O[C@H](CO)[C@@H](O)[C@H]2O)c1=O	91.2%	105%	4.39%	5.72%	19.8%	11.7%	53.8%	< 0%	< 0%	7.58%	< 0%	14.7%
CN1CCN(Cc2ccc(-c3cnc4[nH]cc(-c5ccc6[nH]ccc6c5)c4c3)cc2)CC1	68%	26.3%	21.4%	10%	< 0%	66%	66.9%	11%	65.5%	< 0%	< 0%	33.2%
Cc1ccccc1NC(=O)Nc1cccc([N+](=O)[O-])c1	121%	111%	8.58%	< 0%	2.93%	3.72%	73.7%	6.45%	< 0%	3.59%	< 0%	6.73%
N#Cc1c(F)c(Cl)c(NCc2ccccc2)c(C#N)c1F	102%	-2.81%	2.78%	20.8%	49.5%	56.1%	95.3%	< 0%	20.5%	2.47%	52.5%	22.3%
O=C(Nc1nnc(-c2ccc(Cl)cc2)o1)c1nc2ccccc2s1	111%	92.6%	0.777%	6.81%	13.9%	73.6%	91.4%	1.06%	< 0%	1.1%	< 0%	11%
CC(=N)N1CC[C@H](SC2=C(C(=O)O)N3C(=O)[C@@H]([C@@H](C)O)[C@H]3C2)C1	85.2%	33.9%	-4.07%	< 0%	< 0%	5.77%	14.6%	< 0%	< 0%	< 0%	0.678%	5.53%
COc1ccc(CNC(=O)C(NS(=O)(=O)c2ccc3nc(C)sc3c2)C(C)C)cc1 (stereo not drawn)	105%	75.8%	3.43%	48.7%	50.8%	81.6%	111%	< 0%	< 0%	13.6%	< 0%	21.7%
CNC(=O)C1O[C@@H](n2cnc3c(NCc4cccc(I)c4)nc(Cl)nc32)[C@H](O)[C@@H]1O (stereo partly drawn)	97.5%	132%	-10.3%	12.5%	24.1%	33.8%	63%	< 0%	< 0%	< 0%	< 0%	19.8%
CC(C)(C)c1cccc(-c2nc3cc(C(=N)N)ccc3[nH]2)c1O	98.4%	106%	-1.3%	< 0%	41.8%	21.4%	79.9%	0.668%	3.93%	< 0%	14.8%	26.2%
COc1ccccc1NC(=O)c1ccccc1Sc1ccc([N+](=O)[O-])cc1	85.2%	108%	-1.52%	17.1%	14.1%	-1.69%	81%	7.24%	1.71%	3.21%	8.85%	27%
COc1nc2ccc(Br)cc2cc1[C@@H](c1ccccc1)[C@@](O)(CCN(C)C)c1cccc2ccccc12	107%	140%	-0.302%	< 0%	< 0%	82.9%	101%	< 0%	49.3%	14.4%	19.2%	31.1%
Nc1nc(F)nc2c1ncn2[C@H]1O[C@@H](CO)[C@H](O)[C@@H]1O	33.8%	4.44%	77.8%	21.2%	19.8%	67.3%	72.4%	11.1%	< 0%	4.93%	35.8%	76%
CCNC(=O)Nc1cc(-c2ccccc2)c(-c2cncc(C(=O)O)c2)cn1	109%	94%	-1.59%	19.7%	30.2%	-11.2%	-0.305%	< 0%	< 0%	< 0%	< 0%	41.3%
NC(=O)[C@@H]1CC[C@@H]2CN1C(=O)N2OS(=O)(=O)O	82.9%	117%	4.71%	< 0%	< 0%	30.8%	16.5%	1.17%	< 0%	< 0%	1.87%	12.2%
Fc1ccc(-c2nc(-c3c[nH]c4ccc(Br)cc34)[nH]c2-c2ccc(F)cc2)cc1	97.3%	-2.96%	1.87%	< 0%	< 0%	74%	83.7%	< 0%	< 0%	< 0%	< 0%	27.7%
COCCn1cnc2c(=O)[nH]c(Nc3ccccc3)nc21	103%	63.9%	5.25%	< 0%	0.985%	28.3%	62.8%	7.08%	5.85%	14.5%	5.09%	7.54%
O=C1C=C(c2ccccc2)S(=O)(=O)c2ccccc21	91.6%	81.8%	-4.77%	53.4%	76%	-2.86%	54.4%	13.8%	83.4%	16%	85.4%	30.4%
